Screening data: PubChem BioAssay, National Center for Advancing Translational Sciences (NCATS)
VDR inh: Inhibitors of the vitamin D receptor (VDR): qHTS. VDR-SRC2-3 peptide fluorescence polarization, 2 h. Potency, µM, for the others: max response, negative = inhibition, most hits filed as inhibitors. 0.93% of 400,000 active. AID 504847, 2011; also: % is scaled to controls: 0 for no effect and ±100 for the full control effect
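Inhibition of the VDR/SRC2-3 peptide interaction is quantified by fluorescence polarization. Compounds (23 nl, pintool) incubate with the reagents for 2 hours at ambient room temperature.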
BRCA1 expr up: qHTS Assay to Identify Small Molecule Activators of BRCA1 Expression. MCF7-BRCA1-FFLuc reporter, luminescence, 48 h; response scale: scaled: vehicle 0%, 10 µM genistein 100%. Potency, µM (highest dose often 46.1 µM), inactives show at the top dose activation, actives largely listed as activators. 1.1% of 380,000 active. AID 624202, 2012; also: nearly all actives have a fitted effect of over 80% in size
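MCF7-BRCA1-FFLuc, 2000 cells/well; 2 h attach, 37 °C/5% CO2; compound 48 h; luciferase substrate 15 min; luminescence end-point. Norm. to genistein 10 microM max activation and DMSO; concentration-response curves fitted.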
Tb PFK block: qHTS Assay to Find Inhibitors of T. brucei phosphofructokinase; Potency, µM (top dose mostly 57.5 µM), for the others: at the highest dose activity, negative = inhibition, actives largely listed as inhibitors; AID 485367, 2010; 0.17% of 330,000 active; T. brucei PFK, ADP-Glo luminescence; ATP-dependent 6-phosphofructokinase (Trypanosoma brucei brucei), O15648;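 also: 0% = uninhibited 1x PFK enzyme wells and -100% = no-enzyme wells; nearly all actives have a fitted effect of over 60% in size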
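1.25 nM PFK with 0.5 mM F6P and 0.1 mM ATP in 0.1 M TEA pH 8.0, 5 mM MgCl2, incubated 45 min at room temperature; ADP measured by ADP-Glo luminescence; compounds titrated up to 57 uM.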
PLK1 PBD block: qHTS for Inhibitors of PLK1-PDB (polo-like kinase 1 - polo-box domain): Primary Screen; Serine/threonine-protein kinase PLK1 (Homo sapiens), P53350; Plk1 PBD binding of FITC phosphopeptide, fluorescence polarization; Potency, µM, for the others: max response, negative = inhibition, hits mostly inhibitors; 2.8% of 360,000 active; AID 720504, 2013; also: series mostly up to about 57 µM; % is scaled to controls: 0 for no effect and ±100 for the full control effect; nearly all actives have a fitted effect of over 65% in size
Target sequence (P53350 whole entry, looked up, the tested form may be a part): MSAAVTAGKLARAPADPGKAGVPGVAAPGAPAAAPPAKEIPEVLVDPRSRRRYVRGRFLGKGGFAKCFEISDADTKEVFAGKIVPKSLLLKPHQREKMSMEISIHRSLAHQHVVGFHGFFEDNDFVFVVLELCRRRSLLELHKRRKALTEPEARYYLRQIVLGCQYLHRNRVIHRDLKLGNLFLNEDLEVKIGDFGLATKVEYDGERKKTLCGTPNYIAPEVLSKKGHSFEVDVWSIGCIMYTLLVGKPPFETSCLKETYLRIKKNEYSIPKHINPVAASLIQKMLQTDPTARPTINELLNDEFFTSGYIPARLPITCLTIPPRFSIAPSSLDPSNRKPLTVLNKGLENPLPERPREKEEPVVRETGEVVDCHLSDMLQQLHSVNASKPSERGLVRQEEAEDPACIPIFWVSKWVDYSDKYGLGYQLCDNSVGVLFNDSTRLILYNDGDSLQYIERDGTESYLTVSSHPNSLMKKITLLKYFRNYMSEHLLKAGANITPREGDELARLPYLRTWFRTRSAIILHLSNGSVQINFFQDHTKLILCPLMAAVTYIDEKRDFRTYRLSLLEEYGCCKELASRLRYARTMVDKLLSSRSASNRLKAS
* = called active by the depositor; u = inconclusive; x = no result given; ! = repeats disagree. Only some compounds are listed: those with a hit (about 3.9% of all), similar ones and a draw of the others. Calls follow the shape of the dose curve; as a rule, active = well fitted curve in the direction sought with a large enough effect; inconclusive = small, poorly fitted or top-dose-only effect, or another doubt; inactive = no such curve, though single readings can be large; an effect the other way counts as inactive or inconclusive. Potency is read from the fitted curve at half-maximal effect.

SMILES	VDR inh	BRCA1 expr up	Tb PFK block	PLK1 PBD block
Cc1nc2c(OCc3cccc(Cl)c3)cccn2c1N(C)Cc1cccs1	x	-56.9%	x	0.2%
COc1ccc(CCNC(=O)C(F)(F)F)cc1S(N)(=O)=O	x	x	x	-4.0%
CCCOc1ccc(F)cc1-c1cc(C(=O)Nc2ccc(C(C)C)cc2)[nH]n1	x	-16.4%	x	3.5%
COc1ccc(CNC(=O)CCc2c(C)c3cc4c(C)coc4cc3oc2=O)cc1	14.6%	x	x	x
COC(=O)CC1=NN(c2ccccc2)C(=O)/C1=C\c1ccc(OC)cc1	-24.6%	-7.5%	22.0%	2.67µM*
Cc1ccc(-n2nc(C)c3c(C)cc(=O)n(CC(=O)Nc4cc(Cl)ccc4C)c32)cc1	2.3%	x	x	x
NC(=O)c1c(NC(=O)c2cc(-c3ccc(F)cc3)on2)sc2c1CCCC2	56.2µM*	x	x	x
CCn1c(COc2ccccc2)nnc1SCC(=O)NC1CC1	12.0%	-0.2%	1.2%	-8.1%
O=C1OC(c2ccccc2)=C/C1=C/N1CCOCC1	-0.9%	12.6µM*	u	-11.0%
O=C(Cc1cccs1)Nc1ccc(Cl)cc1	2.3%	51.7%	-15.2%	u
O=C(c1cccs1)N1CCc2ccccc21	3.4%	7.94µM*	-4.6%	-12.8%
N/C(=N\OC(=O)c1ccncc1)c1cccc([N+](=O)[O-])c1	22.7%	7.94µM*	-3.0%	-1.3%
CC(C)CN(C(=O)CSc1nnc2c(Cl)cc(C(F)(F)F)cn12)C1CCS(=O)(=O)C1 (centres undefined)	11.3%	-0.5%	1.2%	26.7µM*
N#C/C(=C\c1cccc(Br)c1)C(=O)N1CCCCC1	50.1µM*	-36.6%	2.7%	u
CCCOc1ccc(C(=O)NNC(=S)NC(=O)c2ccccc2)cc1	-13.2%	-69.5%	0.8%	-20.6%
CN(CCCC1CCCC1)C(=O)CCc1nnc(-c2ccccc2)o1	4.6%	u	-3.6%	-12.4%
CCCCC(=O)OCC(=O)Nc1cccc(S(=O)(=O)NC2=NCCCCC2)c1	-7.9%	3.6%	-1.4%	23.8µM*
Cc1c(Cl)cccc1NC(=O)CCCn1nc(C)c2sc3ccccc3c2c1=O	6.5%	x	x	x
Cc1nn(-c2ccccc2)c(Cl)c1/C=N/Nc1ccc(S(=O)(=O)Nc2ccccc2C(=O)O)cc1[N+](=O)[O-]	79.4µM*	-15.5%	5.8%	26.7µM*
O=C(Nc1ccc(Nc2ccncc2)cc1)c1ccc(Nc2ccnc3ccc([N+](=O)[O-])cc23)cc1[N+](=O)[O-]	46.2%	-7.4%	26.6%	-5.6%
O=[N+]([O-])c1ccc(-c2cn3c(n2)SCC3)cc1	-11.5%	8.91µM*	x	-17.5%
CCN(CC(=O)Nc1ccc(OC)cc1)C(=O)C1CC(=O)N(Cc2ccccc2)C1 (centres undefined)	x	-8.9%	x	3.7%
CCN(CC)C(=O)C1CCN(C(=O)c2cnn(-c3ccccc3)c2-n2cccc2)CC1	7.4%	23.5%	x	x
CC(C)(C)NC(=O)NC(=O)COc1ccc(Br)cc1Br	-11.9%	33.2%	0.7%	-0.2%
CN(C)c1ccc(NC(=O)N2CCOCC2)cc1	14.1µM*	70.3%	-17.4%	-6.2%
SMILES	VDR inh	BRCA1 expr up	Tb PFK block	PLK1 PBD block
CC(=O)Nc1ccc(S(=O)(=O)N2CCC(N3CCN(Cc4ccc(C)cc4)C(=O)C3=O)CC2)cc1	6.4%	x	x	x
CN(C)/C=C1\C(=O)ON=C1c1ccccc1	-18.4%	1.3%	-2.8%	-6.6%
COc1ccc2[nH]c(=O)c(CN(C(=O)c3cccnc3)c3cccc(C)c3)cc2c1	u	-7.6%	1.1%	23.8µM*
Cc1nc2nc(SCc3c(F)cccc3Cl)nn2c(C)c1Cc1ccccc1	-5.3%	x	x	x
CC(C)(C)NC(=O)COC(=O)c1cncc(Br)c1	-23.1%	15.0%	1.0%	29.9µM*
O=C(CCCC(=O)c1ccccc1)NCc1ccccc1	-20.6%	-26.7%	-1.3%	u
COc1ccc(CCNC(=O)C2CCCN(S(=O)(=O)c3ccc4c(c3)oc(=O)n4C)C2)cc1OC (centres undefined)	-15.5%	6.8%	x	x
CC(=O)C1=C(C)NC(SCC(=O)c2ccc(Cl)cc2)=C(C#N)C1CC(C)C (centres undefined)	-13.5%	-25.3%	4.0%	-26.1%
O=CNc1ccc2c3c(cccc13)-c1ccccc1-2	u	58.4%	x	-1.1%
CCCCc1ccc(NC(=O)COC(=O)c2ccccc2OCC(=O)Nc2ccc(Br)cc2)cc1	x	0.0%	x	x
COc1ccc(-c2nc3cnc(OC)nc3n(-c3ccc(OC)cc3)c2=O)cc1	0.3%	x	x	x
COc1ccc(-n2ncc3c(NCc4cccnc4)ncnc32)cc1	8.7%	88.6%	0.4%	0.5%
CCCNC(=O)c1c(NC(=O)c2ccccc2)sc2c1CCC(C(C)(C)C)C2 (centres undefined)	-24.6%	x	x	x
N#Cc1c(N2CCOCC2)nsc1-c1ccc(C(F)(F)F)cc1	22.0%	5.01µM*	-0.1%	-13.1%
Cc1ccc(/C=C(\C#N)C(=O)NCC2CCCO2)o1 (centres undefined)	-1.3%	102.1%	2.4%	-8.9%
Cc1ccc(S(=O)(=O)NNc2nc3ccccc3nc2C(F)(F)F)cc1	u	-14.9%	-23.3%	8.44µM*
COC(=O)c1ccc(/C=C/c2ccc3cccc(OC)c3n2)cc1	-1.2%	-15.4%	8.5%	-13.3%
C=CCN1C(=O)C(O)(CC(=O)c2ccc(OC)cc2OC)c2cc(Br)ccc21 (centres undefined)	-27.0%	-24.1%	4.6%	8.44µM*
COCCNC(=O)C1(C)CCCN(C(=O)c2ccc(OC)cc2OC)C1 (centres undefined)	x	-6.2%	x	-9.5%
C[C@@H]1CCC2[C@](C)(CO)[C@@H](O)CC[C@]2(C)[C@@]12CCC(CO)(CCO)O2 (some centres undefined)	1.9%	-15.4%	4.0%	26.7µM*
CCOc1ccc(N(CC(=O)Nc2cccc(Br)c2)S(C)(=O)=O)cc1	-11.7%	36.5%	1.1%	4.6%
CCOC(=O)C1(Cc2ccccc2Cl)CCN(C(=O)CN2CCOC2=O)CC1	-10.5%	12.6µM*	3.5%	-3.5%
CCN(CC)c1ccc(NC(=O)/C=C\c2ccccc2Cl)cc1	4.2%	3.16µM*	6.3%	-0.8%
CCOC(=O)N1CCN(C(=O)CSc2nc(-c3cccc(C)c3)ns2)CC1	u	-30.4%	-4.3%	6.7µM*
COC(=O)Nc1ccc(S(=O)(=O)N2CCC(C)CC2)cc1	7.8%	-39.5%	-0.1%	-2.8%
SMILES	VDR inh	BRCA1 expr up	Tb PFK block	PLK1 PBD block
Cc1ccc(C2=Nc3cccnc3C(c3ccccc3)=NN2)cc1	-7.4%	6.31µM*	1.4%	-11.7%
N#Cc1ccccc1Cn1cc(/C=C/[N+](=O)[O-])c2ccccc21	31.6µM*	-87.4%	4.3%	u
CCOc1cc(/C=C2/C(=N)N3C(=NC2=O)SN=C3S(=O)(=O)CC)ccc1OC(=O)c1ccco1	89.1µM*	9.3%	-4.0%	26.7µM*
Cc1ccc(-c2csc3nc(CN(C)Cc4ccccc4)[nH]c(=O)c23)cc1	5.2%	2.3%	7.8%	0.5%
CCOC(=O)c1c(NC(=O)/C=C/c2ccc(C)o2)sc(C)c1C	-20.3%	-81.5%	-2.3%	26.7µM*
S=c1[nH]nc(-c2ccccc2)n1/N=C/C=C/c1ccco1	-26.5%	-20.5%	-20.6%	-5.3%
COc1ccccc1N1CCN(C2CCCN(C(=O)c3cccc(-c4ccco4)c3)C2)CC1 (centres undefined)	-7.4%	-38.0%	0.0%	-10.6%
Cn1c(SCC(=O)c2ccccc2)nnc1-c1cccc(N)c1	-6.3%	34.0%	-3.4%	23.8µM*
